# The full list was thinned out, with hits kept by preference.
# MITF inh: inhibitors of MITF; actives 0.28% (n = 37,000); TRPM1 promoter luciferase, luminescence, 24 h; inhibition, % (concentration not given with the values); in the data active means inhibition above about 85%;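 further: human melanocyte line stably carrying TRPM1 promoter luciferase reporter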
# YB-1 expression: YB-1 expression inhibition | U2OS, qRT-PCR YB-1 vs CDIP delta delta Cp, 16 h; stronger effect = higher value; zero = DMSO, each unit about twofold | delta delta Cp (YB-1 minus CDIP) (no concentration beside the values) | actives 0.37% (n = 30,000) | AID 434959;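 active means delta delta Cp rounded down to an integer at or above 3, about 3 SD of DMSO wells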;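 further: higher means less YB-1 transcript or more CDIP transcript relative to DMSO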
# Hedgehog inh: Sonic Hedgehog pathway inhibition; AID 2313; Shh-LIGHT2 Gli-luciferase reporter, 30 h; actives 2.1% (n = 22,000); inhibition, % (no concentration beside the values);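 active means mean inhibition across valid replicates above about 65%, limit read from the data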;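 further: pathway switched on by Shh-conditioned medium diluted 1 in 25 in low serum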
# * hit, by the source's call; ? = inconclusive; . = not tested or not shown.
SMILES,MITF inh,YB-1 expression,Hedgehog inh
CCN1C[C@]2(COC)CC[C@H](O)[C@]34C1[C@H](C[C@H]23)[C@@]1(O)C[C@H](OC)[C@H]2C[C@@H]4[C@@H]1[C@H]2OC(C)=O,-1,-0.24,-47
CC1C/C=C/C2C3OC3(C)C(C)C3C(Cc4ccccc4)NC(=O)C23OC(=O)O/C=C/C(C)(O)C1=O (stereo not given),41,0.082,44
Oc1ccc2c3c1OC1[C@@H](O)CC[C@@]4(O)[C@@H](C2)N(CC2CCC2)CC[C@]314 (stereo not given in full),0,-0.056,-1
CCCCCc1cc(OC)c(CC=C(C)C)c(O)c1C(=O)O,.,-0.24,-17
C/C=C(/C)C(=O)O[C@H]1C(C)=C2[C@H]([C@@H]1OC(=O)CCCCCCC)[C@@](C)(OC(C)=O)C[C@H](OC(=O)CCC)[C@@]1(O)[C@H]2OC(=O)[C@@]1(C)O,105*,-0.57,103*
COc1cc([C@@H]2c3cc4c(cc3[C@@H](O)C3COC(=O)C32)OCO4)cc(OC)c1O (stereo not given in full),44,0.016,90*
CCOC(=O)c1cc(C(C)(C)C)nc(OC(=O)N(C)C)c1C#N,0,0.11,27
CC[C@H]1CN2CCc3cc(OC)c(OC)cc3[C@@H]2C[C@@H]1C[C@H]1NCCc2cc(O)c(OC)cc21,88*,1.2,86*
CN1CCc2nc3sc(C(=O)C(C)(C)C)c(N)c3cc2C1,41,0.048,?
CN1Cc2c(ccc3c2OCO3)[C@@H]2[C@H]1c1cc3c(cc1C[C@@H]2O)OCO3,23,0.49,-8
COc1ccc(CCNCc2cc(Cl)cc(Cl)c2OC)cc1OC,7,.,.
Cc1cc(Br)c(NC(=O)C2C(C)(C)C2(C)C)c(Br)c1,11,-0.34,65*
CO[C@H]1[C@@H](O)[C@@H](C)O[C@@H](OC2CCC3(C)C(CC[C@@H]4[C@@H]3CCC3(C)C(C5=CC(=O)OC5)C(O)CC43O)C2)[C@@H]1O (stereo not given in full),19,2.1,-10
CO[C@H]1[C@@H](O)[C@@H](C)O[C@@H](O[C@@H]2C=C3C(OC(C)=O)CC4(O)C(CC[C@]5(C)[C@@H](C6=CC(=O)OC6)CC[C@]45O)[C@@]3(C)CC2)[C@@H]1O (stereo not given in full),36,-0.07,-2
CC(C(=O)Nc1ccc(Cl)cc1C(=O)c1ccccc1)N1C(=O)C2C3C=CC(C3)C2C1=O (stereo not given),19,.,.
CCN1C[C@]2(C)CC[C@H](OC)[C@@]34C1[C@@]1(OCO[C@@]15C[C@H](OC)[C@H]1C[C@]3(O)[C@@H]5[C@H]1OC)[C@@H](OC(C)=O)[C@H]24,-6,-0.29,3
COc1cc(C2c3cc4c(cc3CC3COC(=O)C32)OCO4)cc(OC)c1OC (stereo not given),48,-0.8,80*
C[C@@H]1O[C@@H](O[C@H]2C[C@@H](O)[C@]3(CO)C4C(CC[C@]3(O)C2)[C@@]2(O)CC[C@H](C3=CC(=O)OC3)[C@@]2(C)C[C@H]4O)[C@H](O)[C@H](O)[C@H]1O (stereo not given in full),7,-0.021,-16
O=[N+]([O-])c1ccc(O)c([N+](=O)[O-])c1,105*,0.27,50
O=c1[nH]c2ccccc2n1C1CCN(CCCC(c2ccc(F)cc2)c2ccc(F)cc2)CC1,56,-0.71,73*
CCC(C)[C@H]1C(=O)O[C@H](C(C)C)C(=O)N(C)[C@@H](C(C)CC)C(=O)O[C@H](C(C)C)C(=O)N(C)[C@@H](C(C)CC)C(=O)O[C@H](C(C)C)C(=O)N1C (stereo not given in full),96*,-0.1,104*
C=C(C)[C@@H]1[C@H]2OC(=O)[C@@H]1[C@]1(O)C[C@H]3O[C@]34C(=O)O[C@H]2[C@]14C,-4,0.25,-52
O=C(CCl)c1cc(Br)c(Br)s1,11,0.53,-33
C[C@H]1CC[C@@H]2[C@@H](C)[C@H]3[C@H](C[C@H]4[C@@H]5CC=C6CC(O[C@@H]7O[C@H](CO)[C@@H](O)[C@H](O[C@@H]8O[C@H](CO)[C@@H](O)[C@H](O)[C@H]8O)[C@@H]7O[C@@H]7O[C@@H](C)[C@H](O)[C@@H](O)[C@H]7O)CC[C@]6(C)[C@H]5CC[C@]34C)N2C1 (stereo not given in full),52,-0.8,25
CC1(C)C(C(=O)Nc2ccccc2C#N)C1(C)C,6,0.068,-37
SMILES,MITF inh,YB-1 expression,Hedgehog inh
CCCC(=O)O[C@@H]1[C@@H](C)[C@@]2(O)[C@@H](C=C(CO)C[C@]3(O)C(=O)C(C)=C[C@@H]23)[C@@H]2C(C)(C)[C@]12OC(=O)CCC,2,0.5,70*
CC(=O)O[C@H]1CC[C@]2(C=O)[C@H]3CC[C@]4(C)[C@@H](C5=CC(=O)OC5)CC[C@]4(O)[C@@H]3CC[C@]2(O)C1,45,-0.066,4
COC1CC(O[C@H]2CC[C@@]3(C)C(CCC4C3CC[C@]3(C)C(C5=CC(=O)OC5)CCC43O)C2)OC(C)C1OC1OC(COC2OC(CO)C(O)C(O)C2O)C(O)C(O)C1O (stereo not given in full),9,0.45,0
CC(=O)NC1C(OC2OC(CC(O)C3OC(n4ccc(=O)[nH]c4=O)C(O)C3O)C(O)C(O)C2NC(=O)/C=C/CCCCCCCCCC(C)C)OC(CO)C(O)C1O (stereo not given),60,-0.4,108*
COc1ccc2c(c1OC)CN1CCc3cc4c(cc3C1C2)OCO4 (stereo not given),3,-0.29,-18
C[C@@H]1C(=O)O[C@H]2[C@H]1CC[C@@]1(C)C=CC(=O)[C@@]3(C)O[C@@]213,-2,4*,18
Cc1ccnc(NC(c2ccccc2[N+](=O)[O-])c2ccc3ccc(C)nc3c2O)c1 (stereo not given),57,.,.
COC(=O)CC1(CC(=O)OC)C(=O)N(C)C(=O)N(C)C1=O,-7,.,.
C/C=C(\C)C(=O)OC1C(C)=C2C(C1OC(=O)CCCCCCC)C(C)(OC(C)=O)CC(OC(=O)CCC)C1(O)C2OC(=O)C1(C)O (stereo not given),51,-0.67,101*
C[C@H]1O[C@@H](O[C@H]2C[C@@H](O)[C@]3(CO)C4C(CC[C@]3(O)C2)[C@@]2(O)CC[C@H](C3=CC(=O)OC3)[C@@]2(C)C[C@H]4O)[C@@H](O)[C@@H](O)[C@H]1O (stereo not given in full),31,-0.13,-22
Cc1cc(C(F)F)n2nc(C(=O)Nc3ccc4c(C(F)(F)F)cc(=O)oc4c3)nc2n1,-17,.,.
COc1ccc2c(c1OC)C(=O)O[C@H]2[C@H]1c2cc3c(cc2CCN1C)OCO3,-3,6.4*,53
CO/C1=C/C(C)=C/[C@@H](C)[C@@H](O)[C@@H](C)C/C(C)=C/C=C\[C@H](OC)[C@@H]([C@@H](C)[C@@H](O)[C@H](C)[C@@]2(O)C[C@@H](O)[C@H](C)[C@@H](C(C)C)O2)OC1=O,-61,0.01,97*
C/C=C(\C)[C@H](O)[C@H](C)/C=C(C)/C=C/C/C(C)=C/Cc1[nH]c(OC)c(OC)c(=O)c1C,96*,-0.53,55
O=C(Cn1cc(C(=O)c2ccccc2)c2ccccc21)NCC1CCCO1 (stereo not given),-6,.,.
c1ccc2c(CNCCc3c[nH]c4ccccc34)cccc2c1,-6,-0.29,56
CCNC(=S)N1CCN(CC(=O)Nc2ccc(Cl)cc2C(=O)c2ccccc2)CC1,-2,.,.

# Source: PubChem (Broad Institute)
